Assay results taken from PubChem BioAssay AID493194 (Broad Institute, 2011).
Results with a measured potency or affinity are listed apart. Inconclusive results are not listed. Calls of active or inactive are those of the source.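 Rule for the calls: active = a valid curve of falling signal whose half-effect concentration is at most ten times the top tested dose; inconclusive = flat curve at 30 to 70% inhibition, or poor fit; inactive = signal rise, flat within 30%, or potency beyond limit.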

The compounds below were run against Scavenger receptor class B member 1 (Mus musculus) (UniProt Q61009) (assay: mouse SR-BI DiI-HDL uptake blockers – ldlA[mSR-BI] cells, fluorescence, cherry pick, dose response (AID 493194;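 note: CHO cells lacking LDL receptor and overexpressing mouse SR-BI; cellular uptake of fluorescently labeled HDL measured as cell fluorescence; 0% = median of neutral control wells and -100% = median of positive control wells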)). Settings: CHO ldlA[mSR-BI] DiI-HDL uptake fluorescence, 3 h; series mostly up to 35 µM; activity change, negative = inhibition: at the top concentration.
Sequence of Scavenger receptor class B member 1 (Mus musculus) (Q61009 whole entry, looked up): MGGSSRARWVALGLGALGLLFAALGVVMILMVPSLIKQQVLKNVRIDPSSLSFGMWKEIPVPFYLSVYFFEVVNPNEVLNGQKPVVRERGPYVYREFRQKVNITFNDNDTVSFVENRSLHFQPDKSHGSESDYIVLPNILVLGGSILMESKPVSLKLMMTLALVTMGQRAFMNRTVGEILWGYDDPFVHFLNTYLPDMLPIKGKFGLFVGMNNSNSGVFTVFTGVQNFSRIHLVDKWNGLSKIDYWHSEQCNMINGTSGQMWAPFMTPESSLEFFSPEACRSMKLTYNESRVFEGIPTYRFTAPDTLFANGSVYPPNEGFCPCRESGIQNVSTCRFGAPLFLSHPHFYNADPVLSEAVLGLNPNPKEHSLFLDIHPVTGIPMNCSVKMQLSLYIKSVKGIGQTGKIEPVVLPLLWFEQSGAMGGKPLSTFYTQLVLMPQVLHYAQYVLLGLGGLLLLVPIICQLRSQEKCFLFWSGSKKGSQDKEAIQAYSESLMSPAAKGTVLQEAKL

Activity change, negative = inhibition, inactive:
Cc1ccc(-c2cc(-c3ccc(C)cc3O)[nH]n2)cc1 -5.14%
CNc1nc(-c2ccc3c(c2)CCN3C(=O)c2ccccc2F)c(C)s1 -4.41%
CCCOC(=O)c1[nH]c2c(c1C)C(=O)CC(c1cc(OC)c(OC)c(OC)c1)C2 (stereo not drawn) -16.9%
COc1ccc(-c2csc(N3CCN(c4cc(C)nc5ccccc45)CC3)n2)cc1OC -1.93%
N#Cc1ccc(C(=O)N2CCC3CC2c2cc(-c4ccccc4)ccc23)cc1 (stereo not drawn) 16.1%
O=C(N[C@@H]1C/C=C\C[C@H](CC(=O)N(CCO)Cc2ccccc2)C(=O)NC[C@@H](c2ccccc2)OC1=O)OCC1c2ccccc2-c2ccccc21 17.1%
CCOC(=O)c1c(C)n(-c2ccc(C)cc2)c2c(CC(C)=O)c(Br)c(OC)c(O)c12 1.79%
COc1ccc([C@H]2/C=C\CN(S(=O)(=O)c3ccc4ccccc4c3)[C@@H](C)C(=O)N2Cc2ccc(F)cc2)cc1 3.41%
Cc1cc2oc(=O)cc(-c3ccccc3)c2c(C)c1-c1ccc(C(F)(F)F)cc1 -5.41%
COc1ccc(N(CC(=O)NC2CCCC2)C(=O)Cn2nnc(-c3ccc(C)cc3)n2)cc1 0.875%
CCOC(=O)C1CCN(C(=O)Cn2cnc3sc(C)c(S(=O)(=O)N4CCC(C)CC4)c3c2=O)CC1 -14%
CCOc1ccc(NC(=O)CN2CCN(CC(=O)Nc3ccc(N(C)C)cc3)CC2)cc1 3.38%
O=C(c1ccc(S(=O)(=O)NCc2ccco2)cc1)N1CCN(Cc2ccc3c(c2)OCO3)CC1 -9.81%
COc1ccc(-c2nnc(SCC(=O)Nc3ncc(C(F)(F)F)cc3Cl)n2CC(C)C)cc1 -12.1%
COc1cccc(-c2csc(N3CCN(C(=S)Nc4cccc(Cl)c4)CC3)n2)c1 -32.3%
CC(C)CN(C(=O)COC(=O)C12CC3CC(CC(O)(C3)C1)C2)C1CCS(=O)(=O)C1 (stereo not drawn) 111%
CC(=O)Nc1cccc(NC(=O)c2ccc3c(c2)CCN3S(=O)(=O)c2ccccc2)c1 -18.7%
CC(=O)c1ccc(-c2ccc(C(=O)Nc3nc(C)c(C(C)=O)s3)o2)cc1 2.09%
CCCc1cc(-c2[nH]ncc2-c2ccc(C(=O)OCC)o2)c(O)cc1O 46.8%
COc1cc2c(C#CCCCO)c(-c3ccsc3)oc(=O)c2cc1OC -6.63%
CSc1nccc(-c2sc(SC)c(C#N)c2-c2ccccc2)n1 -17.5%
O=C(OCc1ccccc1)N1CCC2CC1c1cc(-c3ccc(F)cc3)ccc12 (stereo not drawn) 0.578%
COc1ccccc1NC(=O)CN1CCN(CC(=O)Nc2ccc(C)c(F)c2)CC1 -39.7%
CN(Cc1ccccc1N1CCCC1)C(=O)c1cc2cc(Cl)ccc2o1 -17%
COc1ccc(C2C(C#N)=C(N)N(c3ccccc3C#N)C3=C2C(=O)CCC3)cc1CN1CCCC1 (stereo not drawn) 30.7%
CN(C)c1ccc(/C=C2\Oc3ccc(C#Cc4cccc(N)c4)cc3C2=O)cc1 5.11%
CSc1ccccc1OCc1cc(C(=O)N(C)Cc2c(C)n[nH]c2C)no1 -51.2%
O=c1cc(N2CCCCC2)c(-c2ccccc2)nn1Cc1cccc(F)c1 60.8%
CCCCn1nc2cc(C(=O)NC3CCCc4ccccc43)ccc2c1OCC (stereo not drawn) -28%
CCOc1ccccc1COC(=O)c1cccc(-n2cnnn2)c1 -9.83%
Cc1cccc(N2CCN(C(=O)Cn3cccc3C(=O)c3ccccc3)CC2)c1C -20.2%
COc1ccc(C2/C=C\CN(S(=O)(=O)c3ccc(-c4ccccc4)cc3)CC(=O)N2Cc2ccc(F)cc2)cc1 (stereo not drawn) 2.88%
Cc1cc(C(=O)COC(=O)c2ccc(Cl)c(S(N)(=O)=O)c2)c(C)n1C1CC1 -28.6%
Cc1ccc(-c2cc(C(=O)Nc3sc4c(c3C(=O)NCc3ccco3)CCC4)[nH]n2)c(O)c1 46.6%
COc1ccc(-c2[nH]c(-c3ccc(F)cc3)nc2SCC(=O)NC2CCCC2)cc1 -26.3%
COCC(C)N1CC(O)=C(c2nc(-c3ccc(Cl)cc3)cs2)C1=N (stereo not drawn) -3.9%
CCc1cc(=O)oc2c3c(cc(OCC(=O)NCc4ccco4)c12)OC(C)(C)CC3 -15.8%
COc1ccc([C@H]2CC(=O)C=C(c3cccc4c3sc3ccccc34)C2)cc1OC -55.4%
